# The list is not random: actives were taken first. Their share in the collection is about 6%.
# D1 PAM: potentiators of human D1 dopamine receptor | HEK293 TREx D1 cells, calcium flux, dopamine EC20 potentiation | potentiation, % at 10 µM | 360,000 tested, 0.036% active; in the data active means potentiation above about 30%; further: 0% is about no effect
# Target sequence (P21728 whole entry, looked up): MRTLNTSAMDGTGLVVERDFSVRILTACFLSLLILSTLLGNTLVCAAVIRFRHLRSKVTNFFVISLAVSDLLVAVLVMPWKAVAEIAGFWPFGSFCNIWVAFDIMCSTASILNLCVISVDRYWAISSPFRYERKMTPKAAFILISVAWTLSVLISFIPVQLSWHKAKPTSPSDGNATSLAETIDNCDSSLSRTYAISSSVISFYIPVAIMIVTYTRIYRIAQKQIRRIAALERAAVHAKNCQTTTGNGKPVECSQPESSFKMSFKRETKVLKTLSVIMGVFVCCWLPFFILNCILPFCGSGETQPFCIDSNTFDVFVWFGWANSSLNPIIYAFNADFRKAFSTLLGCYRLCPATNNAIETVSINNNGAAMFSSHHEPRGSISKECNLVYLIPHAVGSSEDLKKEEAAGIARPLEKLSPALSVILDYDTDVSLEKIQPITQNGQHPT
# D1 antag: antagonists of human D1 dopamine receptor; P21728; HEK293 TREx D1 cells, calcium flux, dopamine EC80; stronger effect = lower value; activity change, negative = inhibition, % at 10 µM; 360,000 tested, 3.2% active; AID 504652; in the data active means activity change below about -30%; further: on the % scale 0 is the no-effect control and ±100 the full control effect
#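 Tetracycline-induced HEK293 Trex D1 cells, force-coupled to calcium, dye-loaded; compounds added and read 180 s, then EC80 dopamine added and calcium flux tracked kinetically another 180 s.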
# D3 ag: activates the human D3 dopamine receptor; P35462; D3R DiscoveRx beta-arrestin cells, luminescence, 90 min; max activation, %; 410,000 tested, 0.58% active; in the data active means max activation above about 30%; further: 0% is about no effect
#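 Cells at 1500/well, incubated overnight, then treated with pinned compounds (dopamine as control) for 90 min at 37 degrees C. DiscoveRx reagent added for 30 - 60 minutes at room temperature; luminescence read.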
# D1 ag: activates the human D1 dopamine receptor; HEK293 T-REx D1 cells, calcium flux, agonist mode; 360,000 tested, 1% active; activation, % at 2 µM; in the data active means activation above about 30%; further: 0% is about no effect
#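 Tetracycline-induced HEK293 TREx D1 cells, force-coupled to calcium signalling, were dye-loaded with a no-wash calcium kit. Compound was pin-added after a 10 s baseline. Fluorescence was read kinetically at 1 cycle/s for 180 s, with calcium rises flagged as agonism.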
# D3 antag: D3 dopamine receptor (human) antagonism. P35462. D3R cells, DiscoveRx beta-arrestin luminescence, antagonist mode; stronger effect = lower value. max response, negative = inhibition, %. 360,000 tested, 2.5% active. AID 652054; in the data active means max response below about -50%; inconclusive means no clear call, values can overlap the other calls; further: on the % scale 0 is the no-effect control and ±100 the full control effect
#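 Cells expressing the human receptor were seeded at 1500 cells/well, incubated overnight at 37 degrees C in 5% CO2, then exposed to library compounds with dopamine controls for 90 minutes at 37 degrees C before luminescent detection.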
# * hit, by the source's call; ? = inconclusive; nt = not tested or not shown; ! = not confirmed by another sample.
SMILES,D1 PAM,D1 antag,D3 ag,D1 ag,D3 antag
O=C(CSc1nnc(Cc2ccccc2)n1Cc1ccccc1)NCc1ccco1,4,-6,-6,2,-26
C=CCNC(=O)c1onc(CSc2cccc(OC)c2)c1C(=O)NCC=C,0,-49*,0,0,-4
Cc1ccccc1-n1nnnc1SCC(C)C,-1,-15,-4,3,4
OCC[C@H]1C[C@H](O)[C@@H](O)[C@]2(Cc3ccccc3O2)O1,0,28,2,0,-68*
Oc1ccccc1N1CCN(c2ncnc3scc(-c4ccccc4)c23)CC1,7,6,39*,1,106
CCC1CCCCN1C(=O)CSc1nc(-c2ccc(OC)c(OC)c2)cc(C(F)(F)F)n1 (configuration not stated),-5,11,18,3,nt
Cc1cc(C)nc(SCC(=O)Nc2cccc(S(=O)(=O)N(C)C)c2)n1,-14,-30*,3,7,17
CCCCCCCC(=O)CC[C@@H]1[C@@H](C/C=C\CCCC(=O)OC(C)C)[C@@H](O)C[C@H]1O,nt,nt,22,nt,nt
O=[N+]([O-])c1cccc(S(=O)(=O)c2ccc(NCCO)c([N+](=O)[O-])c2)c1,-2,-44*,2,6,13
CCOc1ccc(NS(=O)(=O)c2ccc(C(=O)NCC(c3ccco3)N(C)C)cc2)cc1 (configuration not stated),4,-13,-8,70*,1
O=C(Nc1ccccc1)c1cnc(-c2ccccc2)nc1-c1ccccc1,0,7,43*,20,28
COc1ccc(CC(=O)NCCc2sc(-c3ccc(Cl)cc3)nc2C)cc1OC,3,-17,4,4,nt
Cc1cc(C)c(S(=O)(=O)NCCc2cc3ccc(C)cc3[nH]c2=O)c(C)c1,-6,0,-3,-1,nt
COc1cc(OC)c(OC)cc1CNC(=O)c1ccc(COc2ccccc2)cc1,-14,-19,31*,7,4
COc1ccc(OC)c(C2CC(=O)Nc3c2c(=O)n(C)c2ncnn32)c1 (configuration not stated),-3,3,-17,0,nt
CCOc1ccc(N(Cc2cc3cc(C)ccc3[nH]c2=O)C(=O)c2cccc(Cl)c2)cc1,2,-2,6,1,nt
Cc1ccccc1-c1nc2scc(CCNC(=O)c3ccco3)n2n1,0,-7,2,1,nt
Cc1ccc(F)cc1NC(=O)Cn1c(=O)nc(-c2ccccc2F)c2cc(Cl)ccc21,0,20,-1,0,nt
O=C(OCCN1C(=O)c2cccc3c(N4CCOCC4)ccc(c23)C1=O)c1ccc(Cl)cc1,0,-2,4,93*,10
C=CCc1ccc(OCCCCN2CCC(C)CC2)c(OC)c1,7,-18,-19,4,-59*
CCCCNCCS(=O)(=O)NCc1ccccc1OC,nt,nt,-18,nt,?
Nc1ccc(C23CC4CC(CC(O)(C4)C2)C3)cc1,-4,8,0,1,-50*
CC(C)c1ccc(NC(=O)C2CCN(S(=O)(=O)c3cccc4nonc34)CC2)cc1,1,3,-3,0,nt
Cc1ccc2nc(N3CCN(C(=O)c4ccccc4F)CC3)c(C#N)cc2c1,nt,nt,11,nt,0
C/C(=N\NC(=S)NCC(C)(C)C)c1cc(F)cc(F)c1O,-11,-85*,-13,22,-88*
SMILES,D1 PAM,D1 antag,D3 ag,D1 ag,D3 antag
COc1ccc(NC(=O)C2CCN(c3cc(-c4ccccc4)nc4ncnn34)CC2)cc1OC,1,9,55*,1,36
COc1cccc(CN(C)C(=O)c2cc(-c3ccc(F)cc3)nc3ccccc23)c1,9,14,11,1,55
O=C1O[C@H]2[C@H](O)[C@@H]1OC(O)[C@H]2O (some centres not stated),nt,nt,5,nt,nt
N#Cc1ccc(C23CC4CC(CC(C4)C2)C3)[nH]c1=O,-2,10,1,1,2
CCCN(CCC)S(=O)(=O)c1ccc(NC(=O)c2cc(C(=O)OC)cc([N+](=O)[O-])c2)cc1,1,-38*,-5,1,-19
O=C(Cn1c2ccccc2c2nc3n(c(=O)c21)CCS3)Nc1ccccc1C(F)(F)F,-3,-1,-5,5,-17

# Assay outcomes deposited in PubChem by National Center for Advancing Translational Sciences (NCATS).
